# The list is not random: actives were taken first. Their share in the collection is about 3.5%.
# Pf apPOL inh: Pf-apPOL DNA polymerase inhibition | 210,000 tested, 0.25% active | inhibition, % at 10 µM | Recombinant Pf-apPOL, molecular beacon fluorescence, 1.5 h
# mHTT CaM bind: mHTT-calmodulin interaction abrogation | inhibition, % at 15 µM | AlphaScreen His-mHTT/GST-CaM binding, luminescence | 190,000 tested, 3.6% active | P42858;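 further: 0% = both proteins with DMSO and 100% = one protein alone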
# Active calls of the source: *; i = inactive; x = no result given; ! = not confirmed by another sample. No stated cut-off is given here; in the data, active means inhibition above about 50%; inactive means the rest.
SMILES,Pf apPOL inh,mHTT CaM bind
CCCn1ncc(N2CCC(C(=O)NCCC(C)C)CC2)cc1=O,-6.2,-1.7
CC(=O)Nc1nonc1N1C(=N)S/C(=C\c2ccc(-c3ccccc3F)o2)C1=O,-0.4,15.0
O=C(Cn1cnc2scc(-c3ccccc3)c2c1=O)NCc1ccco1,-9.0,19.1
CC1CC(=O)N(c2ccc(NC3CCCc4ccccc43)c([N+](=O)[O-])c2)C1=O (configuration not stated),-24.2,32.0
COc1ccc(-c2ccc(CN3C(C(C)C)C(=O)N(Cc4cn(CCC5OCCCO5)nn4)CCS3(=O)=O)cc2)cn1 (configuration not stated),-16.4,50.1*
CCCCC[C@H]1CN(CCCC)C(=O)[C@@H]1CC(=O)NCc1ccc(OC)cc1,-2.1,16.5
CCn1cc(-c2nc(C)c(C(=O)Nc3ccc(C)cc3)s2)c2cccnc21,2.0,-13.5
Cc1ccc(-c2nc(C(=O)NC3CCN(Cc4ccccc4)CC3)cs2)n1C,-2.9,75.2*
COc1ccc(/C=C2\C(=O)NC(=O)N(c3ccc(C)cc3)C2=O)cc1I,-0.9,16.0
Cc1ccc2c(c1)NC1(CCN(C(=O)c3cccc(F)c3)CC1)c1cccn1-2,0.8,61.9*
Cn1cccc1/C=C1\CN(Cc2ccccc2)C/C(=C\c2cccn2C)C1=O,-3.8,99.0*
CCc1[nH]nc(-c2ccccc2)c1NC(=O)CC1CCCC1,72.4*,97.9*
COC(=O)CN1C(=O)C(=Cc2ccc(O)c(OC)c2)SC1=S,-17.7,57.6*
COc1ccc(Cl)cc1C(=O)Nc1ccc(F)cc1,1.4,-8.1
Oc1c(C(Nc2ccc(Cl)cc2)c2ccccn2)ccc2cccnc12 (configuration not stated),-3.8,100.0*
COc1cc(/C=C2\SC(=O)N(CN3CCCCC3)C2=O)ccc1O,-2.2,7.0
CCCC(=O)Nc1ccccc1NC(=O)Cc1ccccc1[N+](=O)[O-],1.8,-3.4
CCCc1noc(-c2cccnc2N2CCCN(Cc3ccccc3F)CC2)n1,4.0,-38.9
COc1ccc(/C=C(\NC(=O)c2cccs2)C(=O)Nc2ccc(Cl)cc2)cc1OC,-8.2,23.4
CCCN(CC1CC1)c1ccc(N2C(=O)C3CCCCC3C2=O)cc1[N+](=O)[O-] (configuration not stated),-17.5,47.0
CCCC1c2cccn2CCN1C(=O)Nc1ccc(Br)cc1F (configuration not stated),3.0,-2.4
Cc1ccc(-c2csc(/C(C#N)=C/Nc3ccc([N+](=O)[O-])cc3)n2)c(C)c1,-7.7,-1.5
CC(=O)NC1=NC(=O)/C(=C/c2ccc(F)cc2)S1,-3.9,-6.0
Cc1ccc(S(=O)(=O)N=C(Nc2ccc(Br)cc2)Nc2nc(C)cc(C)n2)cc1,-8.8,-4.0
Cc1cccc2sc(NC(=O)CCS(=O)(=O)c3ccc(Br)s3)nc12,-2.1,5.0
SMILES,Pf apPOL inh,mHTT CaM bind
O=C(Nc1cccc2cccnc12)c1ccc(Cl)cc1Cl,-4.8,-8.0
Cc1cc(C=O)c(C)n1-c1ccc(F)c(Cl)c1,-7.0,13.0
Cc1[nH]c2ccccc2c1C(Nc1cccc(C(F)(F)F)c1)c1cccnc1 (configuration not stated),-6.9,4.0
CC(Oc1ccccc1)C(=O)N(C)c1ccccc1 (configuration not stated),-0.7,-1.6
Cc1ccc(C)n1-c1ccc(Br)cc1,-5.8,x
CCOc1ccc2cccc(NC(=O)c3ccccc3C(F)(F)F)c2n1,-4.2,-28.7
COc1ccc(OC)c(NC(=O)c2c(NC(=O)CCC(=O)O)sc3c2CCCCC3)c1,-8.4,53.7*
CN(C1CCCCC1)S(=O)(=O)c1ccc(C(=O)Nc2nc(-c3ccccn3)cs2)cc1,-6.8,99.0*
Cc1ccc(-c2nnc(C)c(NCc3ccccn3)n2)cc1,-7.2,4.5
Nc1ccc(Oc2cccc(Oc3ccc(N)cc3)c2)cc1,-17.8,52.1*
CCn1c(=O)c2c(ncn2Cc2ccccc2F)n(-c2ccc(Cl)cc2)c1=O,1.3,0.6
Cc1c(Cl)c(=O)[nH]c2ccccc12,-8.5,x
Cn1c(=O)c2c(-c3ccccc3)n(-c3ccc(F)cc3)cc2n(C)c1=O,75.2*,41.0
OC(COCCC12CC3CC(CC(C3)C1)C2)CN1CCN(c2ccccc2F)CC1 (configuration not stated),5.1,53.3*
O=C(CSc1cc(NCc2ccccc2Cl)ncn1)NC1CCCC1,-3.0,-4.2
COc1ccc(-c2nc(SCc3cccc(F)c3)c3c(=O)n(C)c(=O)n(C)c3n2)cc1,0.9,0.0
COc1ccc(Br)cc1C1C(C(=O)Nc2ccc(Cl)cc2)=C(C)Nc2ncnn21 (configuration not stated),-3.3,60.0*
O=C(O)c1ccc(O)c(C=Nc2ccc(Br)cc2)c1,0.1,85.0*
O=C(O)CC(NCc1ccc(Cl)c([N+](=O)[O-])c1)c1cccs1 (configuration not stated),34.5,-6.0
Oc1ccc(N=Cc2ccc(OCc3ccccc3)cc2)cc1,-0.1,35.0
CCOc1ccc(-n2c(SCC(=O)NCC3CCCO3)nc3n[nH]c(C)c3c2=N)cc1 (configuration not stated),-1.2,9.0
COc1ccc(N2CCN(C(=O)c3ccc(Cl)s3)CC2)cc1,3.1,11.0
O=C(Nc1nnc(-c2ccc(Br)s2)o1)c1c(F)cccc1F,-2.9,-4.4
O=C1OC(c2ccc(Cl)cc2)=N/C1=C\C=C\c1ccco1,3.8,68.0*
COc1ccccc1NC(=O)c1c(NCc2cccnc2)sc2c1CCC(C)C2 (configuration not stated),-17.0,80.0*
SMILES,Pf apPOL inh,mHTT CaM bind
N#CCC[C@@H]1CC[C@]2(CCCN(Cc3ccc(Cl)cc3)C2)O1,-3.0,74.2*
O=C(CN1CCN(C(=O)Nc2ccc(Cl)cc2)CC1=O)NCCN1CCCCCC1,-3.0,15.4
CCC(C)c1cc([N+](=O)[O-])cc([N+](=O)[O-])c1OC(=O)OC(C)C (configuration not stated),-9.5,51.0*
COc1cc(CN2CCN(c3cc(C)ccc3C)CC2)c([N+](=O)[O-])cc1OC,2.9,35.7
Cc1cccc(CNC(=O)c2nn(C)c3c2CN(C(=O)C(C)C)CC3)c1,66.9*,41.0
Cn1nc(C(=O)NCc2ccc3c(c2)OCO3)c2c1CCN(C(=O)c1ccc(F)cc1)C2,-13.6,51.2*
O=S(=O)(O)c1cc(Br)ccc1I,-13.6,x
CCN(CC)CCCC(C)Nc1c2ccc(Cl)cc2nc2ccc(OC)cc12 (configuration not stated),61.7*,x
COc1cc(Cl)c(S(=O)(=O)n2nnc3ccccc32)cc1Cl,-12.5,-4.1
Cc1cc2c(=O)n(CC(=O)Nc3cccc(C(F)(F)F)c3)cnc2s1,-1.3,-11.0
Cc1cccc(C(=O)Sc2n[nH]c(=O)[nH]c2=O)c1,-11.6,70.0*
Clc1ccc(-c2cn3c(n2)CCC3)cc1Cl,-2.7,38.0
CCn1ccc2oc(C)c(C(=O)N3CCN(c4cc(C)ccc4C)CC3)c2c1=O,-1.7,84.9*
CCn1c(N2CCCC(C(=O)NCc3cccnc3)C2)cc(=O)n(C)c1=O (configuration not stated),5.7,-3.5
CC1CCCN(C(=O)C2CSCCC(=O)N2)C1 (configuration not stated),-2.0,-2.9
N#C/C(=C\c1ccc(O)cc1O)c1nc2ccccc2[nH]1,-0.1,72.3*
Fc1ccc(CN2CCc3nc(N4CCN(c5ncccn5)CC4)ncc3C2)cc1,-2.1,99.9*
Cc1cccc(CNC(=O)c2nn(C)c3c2CN(C(=O)Cc2ccccc2)CC3)c1,11.1,63.5*

# Bioassay records (PubChem BioAssay)
